Measurements: PubChem BioAssay (EPA / NIEHS)
Results filed as inconclusive are left out. Calls of active or inactive are those of the source. Rule for the calls: active = hit-call score of the fitted dose curve at least 0.9, where 1 is the maximum; inconclusive = response in the unintended direction; inactive = score below 0.9.

assay: Tanguay_ZF_120hpf_YSE_legacy: (Legacy) Oregon State University Tanguay Lab 120 Hour Post-fertilization zebrafish Assay for Yolk Sac Edema (AID 2283634);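 for AC50: actives raise the incidence of yolk sac edema above the DMSO baseline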
Procedure: Tanguay_ZF_120hpf_legacy is a whole embryo, multiplexed endpoint assay using zebrafish larvae exposed for 120 hours post fertilization on a 96-well plate.Tanguay_ZF_120hpf_YSE_legacy is one of one assay component(s) measured or calculated from the Tanguay_ZF_120hpf_legacy assay. It is designed to make measurements of zebrafish development as detected with brightfield microscopy of developing zebrafish embryos.Data from the assay component Tanguay_ZF_120hpf_YSE_legacy was analyzed into 1 assay endpoints. This assay endpoint, Tanguay_ZF_120hpf_YSE_legacy, was analyzed in the positive analysis fitting direction relative to DMSO as the negative control and baseline of activity. Using a type of morphology reporter, gain-of-signal activity can be used to understand changes in developmentals as they relate to the whole embryo. To generalize the intended target to other relatable targets, this assay endpoint is annotated to the zebrafish development intended target family, where the subfamily is extra-embryonic membrane development.
Zebrafish husbandry: Tropical 5D wild-type adult zebrafish were housed in at an approximate density of 1000 per 100 gallon tank at the Sinnhuber Aquatic Research Laboratory, Oregon State University, Corvallis, OR. Each tank was kept at standard laboratory conditions of 28C on a 14-h light/10-h dark photoperiod in fish water consisting of reverse osmosis water supplemented with a commercially available salt (Instant Ocean). Spawning funnels were placed into the tanks the night prior, and embryos were collected and staged. To increase bioavailability, the chorion was enzymatically removed using pronase (63.6mg/ml, >/= 3.5U/mg, Sigma-Aldrich: P5147) at 4 hours post fertilization (hpf) using a custom automated dechorionator.Chemical exposures: Six hpf dechorionated embryos were placed 1 embryo per well in a 96-well plate prefilled with 90 ul of EM using automated embryo placement systems (AEPS). Ten microliters of each row of dilution plate 2 was added to 2 exposure plates. The final DMSO concentration used was 0.64% (vol/vol). Thirty-two embryos were also exposed to 5uM trimethyltin chloride (positive control). Plates were sealed to prevent evaporation and foil covered to reduce light exposure and kept in a 28C incubator. Embryos were statically exposed until 120 hpf. At 24 hpf, embryos were assessed for photomotor response using a custom photomotor response analysis tool (PRAT) and for developmental toxicity endpoints (MO24: mortality at 24 hpf, DP: developmental progression, SM: spontaneous movement, and NC: notochord distortion). At 120 hpf, locomotor activity was measured using Viewpoint Zebralab and assessed for 18 endpoints. Zebrafish acquisition and analysis program (ZAAP), a custom program designed to inventory, acquire, and manage zebrafish data, was used to collect developmental endpoints as either present or absent (i.e., binary responses were recorded). If mortality occurred for an embryo (at either 24 or 120 hpf), the non-mortality endpoints were not measured.

| SMILES | outcome | AC50 |
| --- | --- | --- |
| NC(=O)N(O)[C@@H]1COc2cc(OCc3ccccc3)ccc21 | inactive |  |
| C=CN1CCCC1=O | inactive |  |
| O=C(O)c1cccc(C[C@@H]2COc3ccc(OCc4nc5cc(F)ccc5s4)cc3[C@@H]2O)c1 |  | 5.39 µM (active) |
| Cc1nc(-c2ccccn2)ncc1C(=O)Nn1cc(C)c2cc(F)ccc21 | inactive |  |
| CC(C)CC(C)O (stereo not given) | inactive |  |
| COS(C)(=O)=O | inactive |  |
| OCCNCCO | inactive |  |
| CC(=O)c1ccccc1 | inactive |  |
| c1ccc(C(O[C@@H]2CCCN(CCc3ccc4c(c3)OCO4)C2)c2ccccc2)cc1 |  | 24.7 µM (active) |
| OCC(CO)(CO)CO | inactive |  |
| OCCOCCOCCO | inactive |  |
| CC(C)CCCCCCOC(=O)C1CCCCC1C(=O)OCCCCCCC(C)C (stereo not given) | inactive |  |
| C[C@]12C=CC(=O)C=C1CC[C@H]1[C@@H]3C[C@@H](O)[C@](O)(C(=O)CO)[C@@]3(C)C[C@H](O)[C@@]12F | inactive |  |
| NNC(=O)c1ccncc1 | inactive |  |
| O=C(O)[C@H](O)[C@@H](O)C(=O)O | inactive |  |
| CCN(CC)C(=S)SSC(=S)N(CC)CC |  | 0.425 µM (active) |
| COCc1nnc(-c2ccc[n+]([O-])c2)n1-c1c(Cl)c(Cl)cc2[nH]c(=O)c(=O)[nH]c12 | inactive |  |
| CCCc1ccccc1 | inactive |  |
| NC(=O)NN=Cc1ccc([N+](=O)[O-])o1 | inactive |  |
| CCCCCOC(C)=O | inactive |  |

| SMILES | outcome | AC50 |
| --- | --- | --- |
| CCCCCCOC(=O)CC(CC(=O)OCCCCCC)(OC(=O)CCC)C(=O)OCCCCCC | inactive |  |
| CC(C)C(=O)Nc1ccc([N+](=O)[O-])c(C(F)(F)F)c1 | inactive |  |
| c1ccc2c(c1)-c1cccc3c1c-2cc1ccccc13 | inactive |  |
| COc1cc2c(c(OC)c1OC)-c1ccc(OC)c(=O)cc1[C@@H](NC(C)=O)CC2 |  | 27.1 µM (active) |
| OCc1ccccc1 | inactive |  |
| c1ccc2ncccc2c1 | inactive |  |
| OC[C@H]1O[C@@H]2O[C@H]3[C@H](O)[C@@H](O)[C@@H](O[C@H]4[C@H](O)[C@@H](O)[C@@H](O[C@H]5[C@H](O)[C@@H](O)[C@@H](O[C@H]6[C@H](O)[C@@H](O)[C@@H](O[C@H]7[C@H](O)[C@@H](O)[C@@H](O[C@H]1[C@H](O)[C@H]2O)O[C@@H]7CO)O[C@@H]6CO)O[C@@H]5CO)O[C@@H]4CO)O[C@@H]3CO | inactive |  |
| NC(N)=O | inactive |  |
| C[C@@H](Oc1ccc(CNC(=O)c2cccnc2Oc2ccc3c(c2)OCO3)c(F)c1)C(=O)O | inactive |  |
| CCCOc1ccc(S(=O)(=O)N2CCN(CC)CC2)cc1-c1nc2c(CC)n(Cc3ccccn3)nc2c(=O)[nH]1 | inactive |  |
| O=c1[nH]cnc2c1ncn2[C@H]1CC[C@@H](CO)O1 | inactive |  |
| Cn1c(=O)c2[nH]cnc2n(C)c1=O | inactive |  |
| OC(CCl)CCl | inactive |  |
| OC(Cn1cncn1)(Cn1cncn1)c1ccc(F)cc1F | inactive |  |
| C=CCc1cc(S(=O)(=O)c2ccc(O)c(CC=C)c2)ccc1O | inactive |  |
| CCCCOC(=O)c1ccccc1 | inactive |  |
| OC[C@H]1O[C@@](CO)(O[C@H]2O[C@H](CO)[C@@H](O)[C@H](O)[C@H]2O)[C@@H](O)[C@@H]1O | inactive |  |
| CCCCC(CC)C(=O)OCCOCCOCCOC(=O)C(CC)CCCC (stereo not given) | inactive |  |
| O=S(=O)(O)c1ccc(N=Nc2c(O)ccc3cc(S(=O)(=O)O)ccc23)cc1 | inactive |  |
| CCCCCCCCCC | inactive |  |
